A number with no mark means an inactive call.
system: MCF10A; experiment: perturbation Mahalanobis distance of morphological profile vs DMSO controls (Mahalanobis distance (SD units)); higher = stronger morphological change, active = 7 or more; conditions: screen batch: Batch2_Mahalanobis_Distance; 72 h
Experimental: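 MCF10A cells were seeded onto drugs dispensed acoustically into 384-well plates, using one dose per drug chosen from its human peak plasma concentration, and incubated for 72 h at 37 °C. Cells were stained for DNA, tubulin and mitochondria and imaged; 78 CellProfiler features were extracted, plate-normalised and compared with DMSO wells.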

**Q.** How did the “perturbation Mahalanobis distance” value turn out when `COc1ccc(C[C@@H]2c3cc(OC)c(OC)cc3CC[N@+]2(C)CCC(=O)OCCCCCOC(=O)CC[N@@+]2(C)CCc3cc(OC)c(OC)cc3[C@H]2Cc2ccc(OC)c(OC)c2)cc1OC` [Cisatracurium Besylate] (18.1 µM) was run?
**A.** 4.5

**Q.** With `O=C1Nc2ccc(Cl)cc2[C@@](C#CC2CC2)(C(F)(F)F)O1` [Efavirenz] (28.8 µM) as the compound, how does the “perturbation Mahalanobis distance” value read?
**A.** 4.25

**Q.** With `Nc1ncn([C@@H]2O[C@H](CO)[C@@H](O)[C@H]2O)c(=O)n1` [Azacitidine] (15.4 µM) as the compound, how does the “perturbation Mahalanobis distance” value read?
**A.** 17.2 (active)

**Q.** With `COc1cc(C(=O)NS(=O)(=O)c2ccccc2C)ccc1Cc1cn(C)c2ccc(NC(=O)OC3CCCC3)cc12` [Zafirlukast] (0.26 µM) as the compound, how does the “perturbation Mahalanobis distance” value read?
**A.** 1.99

**Q.** Which “perturbation Mahalanobis distance” value does the source give for `CCc1c2c(nc3ccc(O)cc13)-c1cc3c(c(=O)n1C2)COC(=O)[C@]3(O)CC` [7-Ethyl-10-Hydroxy-Camptothecin] (16.78 µM) here?
**A.** 2.55

**Q.** How did the “perturbation Mahalanobis distance” value turn out when `O=C1C(=O)c2ccccc2C(O)=C1C1CCC(c2ccc(Cl)cc2)CC1` (stereo not given) [Atovaquone] (37.9 µM) was run?
**A.** 1.78

**Q.** Which “perturbation Mahalanobis distance” value does the source give for `NC12CC3CC(CC(C3)C1)C2` [Amantadine] (19.85 µM) here?
**A.** 3.87

**Q.** `C=CC[C@@H]1/C=C(\C)C[C@H](C)C[C@H](OC)[C@H]2O[C@@](O)(C(=O)C(=O)N3CCCC[C@H]3C(=O)O[C@H](/C(C)=C/[C@@H]3CC[C@@H](O)[C@H](OC)C3)[C@H](C)[C@@H](O)CC1=O)[C@H](C)C[C@@H]2OC` [Tacrolimus] (0.09 µM) was tested. Which “perturbation Mahalanobis distance” value did it give?
**A.** 2.28

**Q.** With `CCCCN1C[C@H](O)[C@@H](O)[C@H](O)[C@H]1CO` [Miglustat] (92.6 µM) as the compound, how does the “perturbation Mahalanobis distance” value read?
**A.** 3.14

**Q.** With `COc1cc(Cc2cnc(N)nc2N)cc(OC)c1OC` [Trimethoprim] (43.1 µM) as the compound, how does the “perturbation Mahalanobis distance” value read?
**A.** 3.85

**Q.** Which “perturbation Mahalanobis distance” value does the source give for `CC(=O)Nc1nnc(S(N)(=O)=O)s1` [Acetazolamide] (90 µM) here?
**A.** 2.44

**Q.** How did the “perturbation Mahalanobis distance” value turn out when `CCN(CC)C(=S)S` [Sodium Diethyldithiocarbamate Trihydrate] (10 µM) was run?
**A.** 3.24

**Q.** Which “perturbation Mahalanobis distance” value does the source give for `NS(=O)(=O)Cc1noc2ccccc12` [Zonisamide] (141.4 µM) here?
**A.** 2.95

**Q.** Which “perturbation Mahalanobis distance” value does the source give for `CCCCC(F)(F)[C@@]1(O)CC[C@H]2[C@@H](CC(=O)[C@@H]2CCCCCCC(=O)O)O1` [Lubiprostone] (64 µM) here?
**A.** 2.48

**Q.** With `CC(=O)O[C@]1(C(C)=O)CC[C@H]2[C@@H]3CCC4=CC(=O)CCC4=C3[C@@H](c3ccc(N(C)C)cc3)C[C@@]21C` [Ulipristal Acetate] (3.9 µM) as the compound, how does the “perturbation Mahalanobis distance” value read?
**A.** 10.4 (active)

**Q.** For `C[C@@](N)(Cc1ccc(O)c(O)c1)C(=O)O` [Methyldopa] (118.4 µM), which “perturbation Mahalanobis distance” value is on record?
**A.** 3.85

**Q.** Which “perturbation Mahalanobis distance” value does the source give for `CNCCCC12CCC(c3ccccc31)c1ccccc12` [Maprotiline] (10.8 µM) here?
**A.** 6.41

**Q.** How did the “perturbation Mahalanobis distance” value turn out when `COc1cc(C(=O)NCc2ccc(OCCN(C)C)cc2)cc(OC)c1OC` [Trimethobenzamide] (257.426.762 µM) was run?
**A.** 5.46

**Q.** `CC(C)C1CCC(C(=O)N[C@H](Cc2ccccc2)C(=O)O)CC1` (stereo not given in full) [Nateglinide] (66.1 µM) was tested. Which “perturbation Mahalanobis distance” value did it give?
**A.** 3.16

**Q.** For `CC12CC3CC(C)(C1)CC(N)(C3)C2` [Memantine] (1.3 µM), which “perturbation Mahalanobis distance” value is on record?
**A.** 3.3

**Q.** For `NC(N)=NCC1COC2(CCCCC2)O1` (stereo not given) [Guanadrel] (140.7 µM), which “perturbation Mahalanobis distance” value is on record?
**A.** 2.51

**Q.** How did the “perturbation Mahalanobis distance” value turn out when `O=c1ncnc2[nH][nH]cc1-2` [Allopurinol] (139.6 µM) was run?
**A.** 2.89

**Q.** With `NC(=O)OCC(COC(N)=O)c1ccccc1` [Felbamate] (205.7 µM) as the compound, how does the “perturbation Mahalanobis distance” value read?
**A.** 2.91

**Q.** With `CC/C(=C(\c1ccc(O)cc1)c1ccc(OCCNC)cc1)c1ccccc1` [Endoxifen] (6.75 µM) as the compound, how does the “perturbation Mahalanobis distance” value read?
**A.** 7.34 (active)

**Q.** `CC(C)(C)C(=O)OCC(=O)[C@H]1CC[C@H]2[C@@H]3CCC4=CC(=O)CC[C@]4(C)[C@H]3CC[C@]12C` [Desoxycorticosterone Pivalate] (0.72 µM) was tested. Which “perturbation Mahalanobis distance” value did it give?
**A.** 3.54

**Q.** For `C[N+](C)(C)CCOC(=O)CCC(=O)OCC[N+](C)(C)C` [Succinylcholine Chloride] (12.65 µM), which “perturbation Mahalanobis distance” value is on record?
**A.** 2.84

**Q.** `CC(C)C(=O)Nc1ccc([N+](=O)[O-])c(C(F)(F)F)c1` [Flutamide] (27.2 µM) was tested. Which “perturbation Mahalanobis distance” value did it give?
**A.** 6.63

**Q.** For `Nc1ccc(O)c(C(=O)O)c1` [Mesalazine] (39.2 µM), which “perturbation Mahalanobis distance” value is on record?
**A.** 2.94

**Q.** `O=C1CCc2ccc(OCCCCN3CCN(c4cccc(Cl)c4Cl)CC3)cc2N1` [Aripiprazole] (3.3 µM) was tested. Which “perturbation Mahalanobis distance” value did it give?
**A.** 2.92

**Q.** For `O=C1CC2(CCCC2)C(O)C(=O)N1CCCCN1CCN(c2ncccn2)CC1` (stereo not given) [6-Hydroxybuspirone] (0.05 µM), which “perturbation Mahalanobis distance” value is on record?
**A.** 3.29

**Q.** Which “perturbation Mahalanobis distance” value does the source give for `CC(=O)O[C@H]1C[C@@H]2CC[C@@H]3[C@H](CC[C@@]4(C)[C@H]3C[C@H]([N+]3(C)CCCCC3)[C@@H]4OC(C)=O)[C@@]2(C)C[C@@H]1N1CCCCC1` [Vecuronium Bromide] (3.3 µM) here?
**A.** 2.49

**Q.** How did the “perturbation Mahalanobis distance” value turn out when `Nc1nnc(-c2cccc(Cl)c2Cl)c(N)n1` [Lamotrigine] (54.6 µM) was run?
**A.** 2.9

**Q.** With `c1cnc2cc3c(cc2n1)C1CNCC3C1` [Varenicline] (0.24 µM) as the compound, how does the “perturbation Mahalanobis distance” value read?
**A.** 2.29

**Q.** For `CN1C(CCl)Nc2cc(Cl)c(S(N)(=O)=O)cc2S1(=O)=O` (stereo not given) [Methyclothiazide] (0.5 µM), which “perturbation Mahalanobis distance” value is on record?
**A.** 2.45

**Q.** How did the “perturbation Mahalanobis distance” value turn out when `CN/C(=C\[N+](=O)[O-])NCCSCc1csc(CN(C)C)n1` [Nizatidine] (7.5 µM) was run?
**A.** 2.13

**Q.** How did the “perturbation Mahalanobis distance” value turn out when `Nc1nc2ccc(OC(F)(F)F)cc2s1` [Riluzole] (4.3 µM) was run?
**A.** 3.82

**Q.** How did the “perturbation Mahalanobis distance” value turn out when `CCN(CC)CCCC(C)Nc1ccnc2cc(Cl)ccc12` (stereo not given) [Chloroquine] (4.7 µM) was run?
**A.** 2.82

**Q.** With `CN1C[C@H]2c3ccccc3Oc3ccc(Cl)cc3[C@@H]2C1` [Asenapine] (0.07 µM) as the compound, how does the “perturbation Mahalanobis distance” value read?
**A.** 2.47

**Q.** With `O=c1[nH]cc(F)c(=O)[nH]1` [5-Fluorouracil] (2.5 µM) as the compound, how does the “perturbation Mahalanobis distance” value read?
**A.** 16.5 (active)

**Q.** `CC(=O)c1ccc(S(=O)(=O)NC(=O)NC2CCCCC2)cc1` [Acetohexamide] (10 µM) was tested. Which “perturbation Mahalanobis distance” value did it give?
**A.** 4.7

From the supplement of paper PMC6853941
